Screens from PubChem.
AHR act – AHR activators, primary screen, cell-based, luminescence, luciferase reporter, human. AHR-responsive luciferase reporter cells. activation, % at 5 µM. 320,000 tested, 2.5% active. AID 2796, 2010; in the data active = activation above about 47%
hcDAF-12 act – H. contortus DAF-12 nuclear receptor activators, primary screen, cell-based, luminescence, HEK293, lit1-tk-luc reporter; HEK293 hcDAF-12 lit1-tk-luc reporter; 0% DMSO, 100% Δ7-dafachronic acid; activation, % at 6.8 µM; 370,000 tested, 1.4% active; AID 652067, 2013;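 active = activation above the mean of all tested compounds plus 3 SD, cut at about 5.5% in these data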
DAX1 inh-1 – DAX1 (NR0B1) inhibitors on StAR promoter, primary screen, cell-based, luminescence, SF-1 (NR5A1), full-length DAX-1 | HEK293T StAR-luciferase reporter, SF-1/DAX-1 repression relief | inhibition, % at 6.8 µM | 370,000 tested, 1.1% active | AID 652010, 2013;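 active = inhibition above the mean over all tested compounds plus 3 SD, cut at about 3.6% in these data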;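 note: higher inhibition means more luminescence from relief of DAX-1 repression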
hgDAF12 agonist – H. glycines DAF-12 receptor agonists, primary screen, cell-based, luminescence, HEK293, GAL4 fusion, UAS-luciferase | HEK293 GAL4-hgDAF12 UAS-luciferase reporter, agonist luminescence; normalized to butyrate control | activation, % at 6.8 µM | 370,000 tested, 1.8% active;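 active = activation above a cutoff set at the mean of all screened compounds plus 3 SD, cut at about 10% in these data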
ssDAF12 agonist – S. stercoralis DAF-12 nuclear receptor activators, primary screen, cell-based, luminescence, HEK293, GRIP1 co-expression, lit1-tk-luc; HEK293 ssDAF-12/GRIP1 lit1-tk-luc reporter; % of 3 µM dafachronic acid response; activation, % at 6.8 µM; 370,000 tested, 1% active; AID 652126, 2013;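 active = activation above the mean over all tested compounds plus 3 SD, cut at about 0.9% in these data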
DAX1 inh-2 – DAX1 (NR0B1) inhibitors, primary screen, cell-based, HEK293, Gal4-DAX1, luciferase luminescence | inhibition, % at 6.75 µM | HEK293 Gal4-DAX1 luciferase reporter | 340,000 tested, 0.99% active;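 active = inhibition above the mean over all tested compounds plus 3 SD, cut at about 4.2% in these data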;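 note: inhibition shows as a rise in luminescence from relieved DAX1 repression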
Target sequence (P51843 207-470 limits assumed): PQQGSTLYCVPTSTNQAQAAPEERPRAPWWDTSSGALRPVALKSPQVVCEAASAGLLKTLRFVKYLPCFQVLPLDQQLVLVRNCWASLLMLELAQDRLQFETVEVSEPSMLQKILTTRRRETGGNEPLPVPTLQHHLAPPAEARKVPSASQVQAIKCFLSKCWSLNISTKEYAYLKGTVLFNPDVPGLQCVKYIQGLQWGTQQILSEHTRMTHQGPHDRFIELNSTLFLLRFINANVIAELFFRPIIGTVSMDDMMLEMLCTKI
Each line names hits and unclear results; the compound was inactive in the other large screens. A selection: hits, their analogues and other compounds. The true share with any hit is near 5.7%.

Cc1ccc(NC(=O)c2ccc3nccnc3c2)c(C)c1	hgDAF12 agonist 11.5
CCCCN1C(=O)C(=O)N(CC(=O)c2cc(C)n(C3CC3)c2C)C1=O	none
CCOC(=O)CC(=O)CSc1nc2c(cc1C#N)CCCCC2	hgDAF12 agonist 11
Cc1noc(C)c1S(=O)(=O)N1CCN(S(=O)(=O)c2ccccc2C#N)CC1	DAX1 inh-2 7.8
Cc1c(C(=O)Oc2ccc(-c3cnc4ccccc4n3)cc2)cccc1[N+](=O)[O-]	none
Cc1nn(-c2ccccc2)c2nc(-c3ccncc3)cc(C(=O)NCc3ccco3)c12	AHR act 65
CCCc1nn(C)c(C(=O)Nc2cccc(Cl)c2)c1Cl	AHR act 89
C#CCN1C(=O)[C@]2(OCCC=C[C@H]2C)c2ccccc21	none (no result: AHR act, DAX1 inh-2)
CCCNC(=O)C1(C)CCCN(C(=O)COCc2ccccc2)C1 (configuration not stated)	none (no result: AHR act, DAX1 inh-2)
C#CCOCC1CN(c2ccccc2)C(=O)O1 (configuration not stated)	DAX1 inh-2 4.2 (no result: AHR act)
CCN1C(=O)C(CC(=O)Nc2ccc(OC)cc2)N(Cc2cccnc2)C1=S (configuration not stated)	ssDAF12 agonist 2.7
OCC1(CCOc2ccccc2)CCN(Cc2ccc3c(c2)OCCO3)CC1	DAX1 inh-2 4.8
COC(=O)C(=O)/C=C(\O)c1c(C)cc(C)cc1C	none
CN(Cc1nc2ccccc2c(=O)[nH]1)c1ccccc1	DAX1 inh-2 5.3
CC(=O)c1c(C)[nH]c(C(=O)Nc2ccccc2N2CCOCC2)c1C	AHR act 71.5
O=C(Nc1ccc(C(=O)c2ccccc2)cc1)c1ccccc1	hgDAF12 agonist 11
O=C(CSc1nnc2ccc(-c3cccnc3)nn12)Nc1ccc(F)cc1F	AHR act 79
Cn1nnnc1Sc1ncnc2scc(-c3ccccc3)c12	none
COc1ccc(N(CC(=O)NCCSCc2ccccc2Cl)S(C)(=O)=O)cc1Cl	none
O=C(COc1ccccc1F)NCc1ccc(-n2cccc2)cc1	none
CCOC(=O)c1ccc(NC(=O)c2ccc(NS(C)(=O)=O)cc2)cc1	none
COc1cccc(NC(=O)c2cc([N+](=O)[O-])ccc2NC(=O)CNCC2CCCO2)c1 (configuration not stated)	AHR act 48
COc1ccc(-c2cc(N)n(S(=O)(=O)Cc3ccccc3)n2)c(OC)c1	AHR act 62.3
CC(Oc1ccc2ccc(=O)oc2c1)C(=O)NC1CCN(Cc2ccccc2)CC1 (configuration not stated)	none
Cc1ccccc1C(=O)NC1CC2CCCC(C1)N2CC(C)C (configuration not stated)	none (no result: AHR act)
CN1C(=O)c2cc(NS(=O)(=O)c3cccc(F)c3)ccc2OC[C@@H]2O[C@H](CC(=O)O)CC[C@H]21	none (no result: AHR act, DAX1 inh-2)
O=C(O)c1cccc2c1C(=O)c1cc([N+](=O)[O-])cc([N+](=O)[O-])c1-2	ssDAF12 agonist 0.9 (no result: AHR act)
CCc1ccc(CN2CCC(n3nccc3NC(=O)c3ccccc3C)CC2)cc1	none
CCOc1cccc(C(=O)Nc2cccc(C(=O)NCC(C)C)c2)c1	AHR act 71.1
CCOc1ccc(-n2c(SCC(=O)Nc3cccc4ccccc34)nnc2-c2ccco2)cc1	none (no result: AHR act, DAX1 inh-2)
O=C1NC(=O)C2(CCOc3ccc(F)cc32)N1 (configuration not stated)	none (no result: AHR act, DAX1 inh-2)
CCN1CCN(C(=O)c2cc3cc(F)ccc3[nH]2)CC1	AHR act 65
C/C(=N\NC(=S)Nc1cccc(C)c1)c1cc2ccccc2o1	AHR act 49
CCOC(=O)CNC(=O)c1cc2c(=O)[nH]c3ccc(C)cc3c2s1	none
Nc1c2c(nc3sc4c(c13)CCCC4)CCCCCC2	AHR act 49.4
O=C(O)C1CC(c2ccccc2)=Nc2ccccc2S1 (configuration not stated)	AHR act 53
CC(=O)c1c(C)[nH]c(C(=O)Nc2ccc(F)c(F)c2F)c1C	AHR act 61.8
NC(=O)Cn1cnc2c(nnn2-c2ccc(F)cc2)c1=O	none
Cc1[nH]c2ccccc2c1C(=O)CSc1ccccn1	AHR act 53.4
